# System: CLK2
# Conditions: concentration: 1 μM, replicates: in singlicate; n = 1
# 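Note: KINOMEscan kinase panel screen.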
row,Structure (SMILES),%Inh [%]
1,CCCC(=O)Nc1n[nH]c2ncc(-c3cccc4ccccc34)cc12 [SB-642057],0
2,Nc1nc(N)c2nc(-c3ccccc3)[nH]c2n1 [SKF-12778],11
3,Cl.c1ccc(Cn2cnc3cc(Nc4ncnc5ccccc45)ccc32)cc1 [GW272142],0
4,COc1cccc(-n2cnc3c(N)ncnc32)c1 [SKF-97416],3
5,COC(=O)c1c(-c2ccccc2)c2cc(Br)ccc2c(=O)n1Cc1ccc(S(C)(=O)=O)cc1,14
6,COc1cccc(C2=C(Nc3cccc(C(=O)O)c3)C(=O)NC2=O)c1 [SB-390770],21
7,O=C1NC(=O)C(c2ccccc2)=C1Nc1cccc(O)c1 [SB-390534],21
8,O=c1cc(N2CCOCC2)nc2n(Cc3ccc(F)c(Cl)c3)ccn12 [GSK2297099],45
9,Cc1nnc(-c2ccc3ncn(-c4ccc(S(C)=O)cc4)c3c2)o1 (centres unmarked),10
10,CCc1nc(-c2cccc(C)c2)c(-c2ccncc2)s1,6
11,CCn1c(-c2ccoc2)nc2cnccc21 [SB-733887],0
12,COc1cc2ncn(-c3cc(OCc4ccc(S(C)(=O)=O)cc4)c(C(N)=O)s3)c2cc1OC [GW869979],1
13,COc1ccc(-c2coc3ccc(-c4nnc(SCc5cccc(C#N)c5)o4)cc23)cc1,10
14,Fc1cccc(CSc2nnc(-c3ccc4c(c3)CCO4)o2)c1,20
15,Cc1ccc(Oc2ccc(Nc3ncnc4cc[nH]c34)cc2C)cn1,0
16,COc1ccc(-n2cnc3c(N)ncnc32)cc1 [SKF-97236],48
17,COc1cc(Nc2nccc(N3CCC(NC(=O)C(C)c4ccc(Cl)cc4)C3)n2)cc(OC)c1OC (centres unmarked) [GSK1379757],0
18,Cc1nn2c(=O)cc(N3CCOCC3)nc2n1Cc1cccc(Cl)c1Cl [GSK2342769],1
19,COc1ccc(-c2cc3c(C)nc(N)nc3n([C@H]3CC[C@H](O)CC3)c2=O)cn1,0

row,Structure (SMILES),%Inh [%]
1,COc1cc2ncn(-c3cc(OCc4ccncc4)c(C(N)=O)s3)c2cc1OC [GSK336313],5
2,COc1cc(Nc2nccc(N3CCC(NC(=O)C4COc5ccccc5O4)C3)n2)cc(OC)c1OC (centres unmarked) [GSK1379761],0
3,Nc1ncnc2c1ncn2-c1cccc(F)c1 [SKF-97560],0
4,CCC(=O)c1c(-c2ccccc2)c2cc(Cl)ccc2c(=O)n1Cc1cc(C(=O)NC2CC2)n(C)n1,0
5,Nc1n[nH]c2ncc(-c3ccccc3)cc12 [SB-517081],0
6,Cc1nc(N(C)[C@H]2CN(C(=O)CC#N)CC[C@H]2C)c2cc[nH]c2n1,15
7,CC(C)(C)c1ccc(C(=O)Nc2cn3cc(-c4ccccc4)ccc3n2)cc1,7
8,FC(F)(F)c1ccc(-c2ncn(CCCN3CCOCC3)c2-c2ccncc2)cc1 [SB-217780],0
9,O=C(Nc1n[nH]c2nc(-c3ccccc3)c(Cl)cc12)C1CC1 [SB-734909],0
10,COc1ccc(-c2cc3c(C)nc(N)nc3n([C@H]3CC[C@H](OCCO)CC3)c2=O)cn1,0
11,Cc1ccc(-c2ccc3c(ccc4sc5c(c43)NC[C@@H](C)N=C5N(C)C)n2)cn1,0
12,Nc1n[nH]c2nnc(-c3ccccc3)c(-c3ccccc3)c12 [GW554060],65
13,CCC(=O)c1c(-c2ccccc2)c2cc(Cl)ccc2c(=O)n1Cc1ccc(C(=O)O)cc1,0
14,CCS(=O)(=O)c1ccc(OC)c(Nc2ncc(-c3ccc(F)cc3)o2)c1.Cl [GW591947],40
15,CCS(=O)c1ccc(-c2coc3ccc(-c4nnc(C)o4)cc23)cc1 (centres unmarked),0
16,O=C(NCc1cccs1)c1cc(C(=O)c2c(Cl)cccc2Cl)c[nH]1 [GW823670],22
17,COc1cccc(C2=C(N(C)c3ccccc3)C(=O)NC2=O)c1 [SB-334865],0
18,OCCCNc1nccc(-c2c(-c3cccc(C(F)(F)F)c3)nn3cc(C(F)(F)F)ccc23)n1 [GW630813],0

# System: CLK3
# Conditions: concentration: 1 μM, replicates: in singlicate; n = 1
row,Structure (SMILES),%Inh [%]
1,CCCC(=O)Nc1n[nH]c2ncc(-c3cccc4ccccc34)cc12 [SB-642057],0
2,Nc1nc(N)c2nc(-c3ccccc3)[nH]c2n1 [SKF-12778],13
3,Cl.c1ccc(Cn2cnc3cc(Nc4ncnc5ccccc45)ccc32)cc1 [GW272142],72
4,COc1cccc(-n2cnc3c(N)ncnc32)c1 [SKF-97416],0
5,COC(=O)c1c(-c2ccccc2)c2cc(Br)ccc2c(=O)n1Cc1ccc(S(C)(=O)=O)cc1,0
6,COc1cccc(C2=C(Nc3cccc(C(=O)O)c3)C(=O)NC2=O)c1 [SB-390770],0
7,O=C1NC(=O)C(c2ccccc2)=C1Nc1cccc(O)c1 [SB-390534],19
8,O=c1cc(N2CCOCC2)nc2n(Cc3ccc(F)c(Cl)c3)ccn12 [GSK2297099],26
9,Cc1nnc(-c2ccc3ncn(-c4ccc(S(C)=O)cc4)c3c2)o1 (centres unmarked),0
10,CCc1nc(-c2cccc(C)c2)c(-c2ccncc2)s1,0
11,CCn1c(-c2ccoc2)nc2cnccc21 [SB-733887],0
12,COc1cc2ncn(-c3cc(OCc4ccc(S(C)(=O)=O)cc4)c(C(N)=O)s3)c2cc1OC [GW869979],0
13,COc1ccc(-c2coc3ccc(-c4nnc(SCc5cccc(C#N)c5)o4)cc23)cc1,0
14,Fc1cccc(CSc2nnc(-c3ccc4c(c3)CCO4)o2)c1,0
15,Cc1ccc(Oc2ccc(Nc3ncnc4cc[nH]c34)cc2C)cn1,0
16,COc1ccc(-n2cnc3c(N)ncnc32)cc1 [SKF-97236],0
17,COc1cc(Nc2nccc(N3CCC(NC(=O)C(C)c4ccc(Cl)cc4)C3)n2)cc(OC)c1OC (centres unmarked) [GSK1379757],43
18,Cc1nn2c(=O)cc(N3CCOCC3)nc2n1Cc1cccc(Cl)c1Cl [GSK2342769],16
19,COc1ccc(-c2cc3c(C)nc(N)nc3n([C@H]3CC[C@H](O)CC3)c2=O)cn1,0

row,Structure (SMILES),%Inh [%]
1,COc1cc2ncn(-c3cc(OCc4ccncc4)c(C(N)=O)s3)c2cc1OC [GSK336313],0
2,COc1cc(Nc2nccc(N3CCC(NC(=O)C4COc5ccccc5O4)C3)n2)cc(OC)c1OC (centres unmarked) [GSK1379761],0
3,Nc1ncnc2c1ncn2-c1cccc(F)c1 [SKF-97560],0
4,CCC(=O)c1c(-c2ccccc2)c2cc(Cl)ccc2c(=O)n1Cc1cc(C(=O)NC2CC2)n(C)n1,0
5,Nc1n[nH]c2ncc(-c3ccccc3)cc12 [SB-517081],0
6,Cc1nc(N(C)[C@H]2CN(C(=O)CC#N)CC[C@H]2C)c2cc[nH]c2n1,0
7,CC(C)(C)c1ccc(C(=O)Nc2cn3cc(-c4ccccc4)ccc3n2)cc1,9
8,FC(F)(F)c1ccc(-c2ncn(CCCN3CCOCC3)c2-c2ccncc2)cc1 [SB-217780],0
9,O=C(Nc1n[nH]c2nc(-c3ccccc3)c(Cl)cc12)C1CC1 [SB-734909],15
10,COc1ccc(-c2cc3c(C)nc(N)nc3n([C@H]3CC[C@H](OCCO)CC3)c2=O)cn1,0
11,Cc1ccc(-c2ccc3c(ccc4sc5c(c43)NC[C@@H](C)N=C5N(C)C)n2)cn1,0
12,Nc1n[nH]c2nnc(-c3ccccc3)c(-c3ccccc3)c12 [GW554060],0
13,CCC(=O)c1c(-c2ccccc2)c2cc(Cl)ccc2c(=O)n1Cc1ccc(C(=O)O)cc1,0
14,CCS(=O)(=O)c1ccc(OC)c(Nc2ncc(-c3ccc(F)cc3)o2)c1.Cl [GW591947],79
15,CCS(=O)c1ccc(-c2coc3ccc(-c4nnc(C)o4)cc23)cc1 (centres unmarked),0
16,O=C(NCc1cccs1)c1cc(C(=O)c2c(Cl)cccc2Cl)c[nH]1 [GW823670],0
17,COc1cccc(C2=C(N(C)c3ccccc3)C(=O)NC2=O)c1 [SB-334865],0
18,OCCCNc1nccc(-c2c(-c3cccc(C(F)(F)F)c3)nn3cc(C(F)(F)F)ccc23)n1 [GW630813],0
